Only some compounds are listed: those with a hit (about 3.4% of all), similar ones and a draw of the others.
AmpC detergent: blocks E. coli AmpC beta-lactamase in detergent assay; P00811; AmpC hydrolysis of nitrocefin, absorbance 480 nm, 0.01% Triton; Potency, µM (doses to about 114 µM), for inactives: at the top dose activity change, negative = inhibition, hits mostly inhibitors; 0.041% of 370,000 active; AID 485294;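 also: 0% = no-compound wells and -100% = no-enzyme wells; nearly all actives have a fitted effect of over 25% in size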
Target sequence (P00811 whole entry, looked up): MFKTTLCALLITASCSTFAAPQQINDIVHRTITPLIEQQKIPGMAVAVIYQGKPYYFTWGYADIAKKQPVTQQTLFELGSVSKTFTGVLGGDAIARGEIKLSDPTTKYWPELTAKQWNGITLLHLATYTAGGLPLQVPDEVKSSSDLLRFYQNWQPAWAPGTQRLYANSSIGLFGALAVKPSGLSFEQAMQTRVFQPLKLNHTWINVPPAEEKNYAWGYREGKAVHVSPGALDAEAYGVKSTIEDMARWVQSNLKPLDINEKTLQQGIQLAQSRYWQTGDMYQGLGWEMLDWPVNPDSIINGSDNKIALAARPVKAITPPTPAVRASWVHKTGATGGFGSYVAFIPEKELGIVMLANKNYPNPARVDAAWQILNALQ
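AmpC (5.3 nM in the dispensed reagent) in 20 mM phosphate pH 7.0 with 0.01% (detergent screen) or 0.0001% Triton X-100 was preincubated with compounds for 15 min at room temperature. Nitrocefin was then added from an 800 uM solution, and hydrolysis was followed at 480 nm.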
Sm TGR inh: inhibitors of Schistosoma mansoni thioredoxin glutathione reductase | Q962Y6 | 3% of 360,000 active | Potency, µM (doses to about 114 µM), inactives show top-dose activity change, negative = inhibition, actives largely listed as inhibitors | purified TGR, DTNB reduction, TNB absorbance 405 nm | AID 485364; also: nearly all actives have a fitted effect of over 60% in size
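Kinetic colorimetric format: TGR-catalysed, NADPH-driven DTNB reduction monitored via TNB absorbance. Enzyme dispensed at 20 nM; compound exposure 15 min at room temperature before reaction start.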
AmpC no deterg: inhibitors of E. coli AmpC beta-lactamase without detergent | AmpC nitrocefin hydrolysis, absorbance 480 nm, 0.0001% Triton | P00811 | 0.52% of 330,000 active | Potency, µM (doses to about 57.1 µM), for inactives: top-dose activity change, negative = inhibition, most hits filed as inhibitors;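 also: plate controls were no compound for no effect and no enzyme for full effect; nearly all actives have a fitted effect of over 20% in size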
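20 mM phosphate pH 7.0 + 0.01% (detergent screen) or 0.0001% Triton X-100; 5.3 nM AmpC reagent; cpd preinc 15 min RT; nitrocefin (800 uM stock) to start; A480 q20 s × 4 min; Activity was normalised to no-enzyme and no-compound control wells.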
RE007 growth inh: less growth of the S. pombe RE007 Vpr strain; S. pombe RE007 Vpr strain, BacTiter-Glo ATP luminescence, 24 h; Potency, µM (series often up to 92.2 µM), inactives show at the top dose activity change, negative = less growth, actives largely listed as inhibitors; 0.21% of 360,000 active; AID 651644; active = well fitted falling curve with a large enough effect; inconclusive = small, poorly fitted or top-dose-only effect; inactive = no such curve, though single readings can be large or run the other way; also: nearly all actives have a fitted effect of over 50% in size
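Fission yeast strain RE007, carrying one chromosomally integrated HIV-1 vpr copy, was seeded at OD 0.01 in PMG+AL medium with 23 nL pinned compound. After 24 h at 30 °C and 99% humidity, viability was read by BacTiter-Glo luminescence.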
Giardia FBPA inh: inhibitors of Giardia lamblia fructose-1,6-bisphosphate aldolase; 0.71% of 290,000 active; Potency, µM (series often up to 59.6 µM), inactives show at the top dose activity, negative = inhibition, hits mostly inhibitors; A8B2U2; AID 2451; purified Giardia FBPA; also: nearly all actives have a fitted effect of over 55% in size
Target sequence (A8B2U2 whole entry, looked up): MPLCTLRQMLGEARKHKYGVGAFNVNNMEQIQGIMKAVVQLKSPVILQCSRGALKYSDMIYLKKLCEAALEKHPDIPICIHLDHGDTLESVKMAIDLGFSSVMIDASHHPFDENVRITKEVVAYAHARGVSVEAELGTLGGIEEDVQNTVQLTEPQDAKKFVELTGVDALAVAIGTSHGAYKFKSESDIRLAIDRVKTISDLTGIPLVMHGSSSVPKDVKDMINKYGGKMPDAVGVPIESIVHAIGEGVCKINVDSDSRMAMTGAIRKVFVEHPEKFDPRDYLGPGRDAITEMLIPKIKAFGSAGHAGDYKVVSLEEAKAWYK
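40 nM FBPA preincubated 10 min at RT with compound (up to 57.5 uM final), then substrate plus GAPDH/TPI/NAD/arsenate coupling and diaphorase/resazurin added. Fluorescence read after 20 min at RT, 525/598 nm.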
Starred values were filed as active, the others as inactive; ? = inconclusive; nt = no result given; [ ] = dose if it differs, or a comment. Unless noted, calls follow the shape of the dose curve; as a rule, active = well fitted curve in the direction sought with a large enough effect; inconclusive = small, poorly fitted or top-dose-only effect, or another doubt; inactive = no such curve, though single readings can be large; an effect the other way counts as inactive or inconclusive. Unless noted, % is scaled to controls: 0 for no effect and ±100 for the full control effect; potency is read from the fitted curve at half-maximal effect.

SMILES | AmpC detergent | Sm TGR inh | AmpC no deterg | RE007 growth inh | Giardia FBPA inh
Cc1cc(O)cc(C)c1Cl | nt | nt | nt | -9.0%[18.4 µM] | ?
Cc1ccc(NC(=O)c2ccc3nccnc3c2)c(C)c1 | -12.8% | 56.2µM* | -18.7% | -2.5% | -9.1%
O=C(O)CSC1CC(=O)N(c2cccc(Cl)c2)C1=O (centres undefined) | ? | ? | -4.1% | -0.1% | -8.8%
COc1cccc(-c2nc(CS(=O)CC(=O)NC3CC3)c(C)o2)c1 (centres undefined) | -14.0% | ? | -14.1% | -2.2% | 3.3%
COc1cccc(-c2nc(CS(=O)CC(=O)NCCc3ccc(C)cc3)c(C)o2)c1 (centres undefined) | -9.4% | -15.2% | 127.1% | 2.2% | -1.6%
O=C(CN1C(=O)CC(c2ccco2)Sc2ccccc21)Nc1ccc(Br)cc1 (centres undefined) | 3.7% | -8.2% | nt | nt | nt
CC1(c2nnc(-c3ccccc3)o2)CC(c2ccc(F)cc2)=NO1 (centres undefined) | -1.2% | -7.7% | 25.7% | 13.1% | 0.1%
O=C(NCc1ccccc1Cl)c1cc(=O)[nH]c2ccccc12 | -18.0% | 50.1µM* | -15.1% | -16.2% | 6.1%
COc1ccc(O)c(N)c1 | ? | 3.16µM* | -43.1% | nt | 3.54µM*
COc1ccc(N=C2S/C(=C\c3ccco3)C(=O)N2CC(C)C)cc1 | 2.8% | 44.7µM* | -41.2% | ? | -3.3%
CCOc1ccc(NC(=O)C2CC(=O)N(Cc3ccco3)C2)cc1 (centres undefined) | -1.0% | -27.9% | -9.8% | -15.6% | nt
COc1ccc(-n2nc3c(c2NC(=O)C(C)Cl)CSC3)cc1 (centres undefined) | -11.7% | -24.2% | -32.6% | 4.0% | -0.3%
Cc1ccc(N(CC(=O)NCc2ccco2)C(=O)CNS(=O)(=O)c2ccc(F)cc2)c(C)c1 | -11.4% | -29.9% | 6.9% | 13.0% | 19.3%
COC(C/C=C/C(=O)COCc1ccccc1)OC | -1.2% | 15.8µM* | -28.6% | -12.7% | 7.2%
CCOC(=O)c1ccc(NC(=O)Nc2ncc(Cl)cc2Cl)cc1 | -8.5% | 39.8µM* | -17.0% | nt | -15.5%
COc1ccccc1CNC(=O)C(=O)Nc1nccs1 | 1.0% | 44.7µM* | 51.3% | -8.7% | 1.9%
N#Cc1ccc(-c2ccc(C3Nc4ccccc4C(=O)N3O)o2)cc1 (centres undefined) | 7.6% | 5.01µM* | -27.1% | nt | nt
CCC(C)NC(=O)C1CCN(S(=O)(=O)c2ccc3c(ccn3CC)c2)CC1 (centres undefined) | 9.9% | -0.8% | nt | nt | nt
COc1ccc(CN2CCNC(=O)C2CC(=O)NCc2ccc(C)s2)c(OC)c1 (centres undefined) | 5.8% | 31.6µM* | 46.2% | 15.6% | -15.6%
CCOC(=O)c1ccc(NC(=O)CCS(=O)(=O)c2ccc(Br)s2)cc1 | -3.6% | 11.2µM* | -33.2% | 3.9% | -0.4%
O=C(N/N=C/c1ccc(O)c([N+](=O)[O-])c1)C1CC1(c1ccccc1)c1ccccc1 (centres undefined) | -1.8% | -9.5% | -49.6% | 3.6% | -0.5%
Cn1c2ccccc2c(=O)c2cc(C#Cc3ccccn3)ccc21 | ? | 20µM* | -38.4% | -0.5% | -5.2%
CCCCc1[nH]c(=O)c(C#N)c2c1CSC(C)(C)C2 | ? | 31.6µM* | -23.5% | 6.6% | -12.7%
COc1ccc(/C=C/C(=O)Nc2cccc(F)c2)cc1S(=O)(=O)N1CCOCC1 | -9.8% | 2.4% | 37.9% | 13.6% | -2.9%
COc1cccc(OC)c1OCc1cc(C2C3CCCC=C3C(C#N)=C(N)C2(C#N)C#N)c(C)cc1C (centres undefined) | -13.0% | 39.8µM* | -13.3% | 7.7% | ?
SMILES | AmpC detergent | Sm TGR inh | AmpC no deterg | RE007 growth inh | Giardia FBPA inh
N#CC(C#N)=Cc1cc(O)c(O)c(O)c1 | nt | nt | nt | nt | 15.8µM*
CCC1C/C(=C\c2cc(OC)c(OC)cc2OC)C(=O)/C(=C/c2cc(OC)c(OC)cc2OC)C1 (centres undefined) | -2.1% | -20.9% | 77.9% | 8.6% | -8.9%
N#CC1=C(N)N(c2ccc(F)cc2)C2=C(C1c1ccc(O)cc1)S(=O)(=O)CC2 (centres undefined) | 2.4% | 1.78µM* | -39.5% | -6.7% | ?
COC(=O)c1ccccc1NC(=O)c1nc(S(=O)(=O)Cc2cccc(C)c2)ncc1Cl | 18.9% | ? | nt | nt | nt
CCOc1ccc(CN2CCSCC2)cc1 | -14.8% | 11.5% | -17.2% | 13.4% | -16.3%
COc1ccc(NS(=O)(=O)c2ccc(C(=O)N(C)Cc3ccc(C)o3)cc2)cc1 | nt | nt | -8.3% | 0.4% | nt
Brc1ccc(CSc2nnc(-c3ccccn3)n2Cc2ccco2)cc1 | -13.8% | 39.8µM* | 0.6% | 12.7% | -1.2%
O=c1c(Cl)c(Cl)cnn1Cc1ccc(F)cc1 | -1.4% | 20µM* | 4.0% | 2.5% | -6.7%
C=CCSC1=C(C#N)C(c2ccccc2OCC)CC(=O)N1 (centres undefined) | 0.3% | 0.1% | -17.6% | -7.8% | ?
O=C(O)CCCC(=O)NCCc1cccc(Cl)c1 | -16.5% | -2.6% | -9.8% | 3.7% | 6.3%
Cc1ccc(CNC(=O)c2ccc3c(c2)nc2n3CCOC2)cc1 | 13.3% | 2.2% | nt | nt | nt
O=CNn1cnc2c(oc3nc(-c4ccccc4)cc(-c4ccco4)c32)c1=O | -2.3% | 39.8µM* | 2.6% | 3.4% | ?
Cc1nc2nc(CSc3ccc(Cl)cc3)cc(=O)n2[nH]1 | 1.8% | 10.6% | -21.0% | 8.9% | -0.8%
Cc1ccc(C(=O)NNC(=O)c2ccccc2O)cc1S(=O)(=O)N1CCCCC1 | ? | 2.6% | 8.91µM* | -23.7% | nt
Cc1ccccc1-c1noc(CCC(=O)NCc2ccco2)n1 | 2.1% | 28.2µM* | -14.8% | 3.0% | -0.3%
O=C(Cc1ccc(Cl)cc1)c1c[nH]c(C(=O)NCc2cccnc2)c1 | -4.2% | 19.6% | -21.6% | 6.7% | 8.7%
O=C(C=C1SCCS1)/C=C/c1ccco1 | -0.2% | 7.08µM* | -19.7% | -18.2% | -0.2%
C/C(=N\NS(=O)(=O)c1ccc(Cl)c([N+](=O)[O-])c1)c1ccc(C)o1 | 1.6% | 6.31µM* | -20.4% | 11.3% | -0.9%
CCOc1ccccc1N1CC(C(=O)Nc2ccccc2N2CCOCC2)CC1=O (centres undefined) | ? | 1.6% | 68.8% | -5.0% | -14.1%
CN(CC(=O)Nc1ccc(Cl)c(C(F)(F)F)c1)C(=O)CCN1C(=O)C2CCCCC2C1=O (centres undefined) | -14.3% | -1.2% | 145.2% | 12.3% | nt
COc1ccc(NC(=O)CSc2nc(O)cc(=O)n2-c2ccccc2)cc1 | 8.6% | 2.6% | -21.3% | 2.2% | nt
CN(C(=O)CSc1nc2sc3c(c2c(=O)n1C)CCC3)C1CCS(=O)(=O)C1 (centres undefined) | -2.1% | 3.7% | -0.2% | -6.4% | nt
CCC1=NN2C(=N)/C(=C\c3ccc(SCc4ccco4)o3)C(=O)N=C2S1 | ? | 50.1µM* | -31.6% | -9.1% | -10.5%
